Results reported in PubChem BioAssay (NCATS).
Results filed as inconclusive are left out. Activity calls are given as the source filed them. The call rests on the fitted dose curve; in most records, active means well fitted curve in either direction with a large enough effect (not every such curve was filed as active); inconclusive means small, poorly fitted or top-dose-only effect, or another doubt; inactive means flat fitted curve, though single readings scatter.

Assay: Stat Signaling Pathway (AID 446);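 further: ME-180 cervical cancer cells given 40 pM IL-6 alongside compound; SIE-controlled beta-lactamase reporter measured as 460/530 nm FRET emission ratio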
Details: ME-180 (cervical carcinoma) SIE beta-lactamase reporter, IL-6 stimulated, 5 h; at 7.69 µM (top of the series) unless noted
Outline: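 IL-6/STAT signaling read in ME-180 cells via an SIE beta-lactamase reporter. Stimulus was 40 pM IL-6 (its AC50) for 5 hrs, so both activation and inhibition register.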
On the % scale 0 is the no-effect control and ±100 the full control effect.

Row | SMILES | activity, negative = inhibition
1 | Cc1ccc(Nc2nnc(-c3ccc4c(c3)OCO4)o2)c(C)c1 | -2.78% (inactive)
2 | CN[C@@H](c1ccncc1)[C@@H](NC)c1ccncc1 | -0.841% (inactive)
3 | Cc1cnc(CNc2nc(-c3cccnc3)nc3ccccc23)cn1 | -9.76% (inactive)
4 | C(=N/Nc1nnc2c(n1)[nH]c1ccccc12)/c1cccnc1 | -7.13% (inactive)
5 | CC(C)[C@@H]1OC(=O)C=CC=CC=CC=CC=CC[C@@H](O)[C@H](C)[C@@H](O)C[C@H](O)C[C@H](O)C[C@H](O)C[C@H](O)C[C@H](O)C[C@H](O)C=C[C@@H]1C | 8% (inactive)
6 | COc1ccc2c(c1)Cc1cc(N=[N+]([O-])c3ccc4c(c3)Cc3cc(OC)ccc3-4)ccc1-2 | -1.13% (inactive)
7 | Nc1nc(SC/C=C\c2ccccc2)c2[nH]cnc2n1 | 1.2% (inactive)
8 | O=C(CC(=O)c1ccncc1)c1ccccc1 | 4.76% (inactive)
9 | O=c1oc2cc(N=Cc3ccc4c(c3)OCO4)ccc2c2ccccc12 | -1.72% (inactive)
10 | CSC1(SC2=NCCN2)SC2(NCCN2)S1 | 5.32% (inactive)
11 | O[C@@H](C1=C/C(=C\c2ccncc2)c2ccccc21)c1ccncc1 | -15.9% (inactive)
12 | Nc1nc(SCCc2ccccc2)c2[nH]cnc2n1 | -1.34% (inactive)
13 | Nc1nc(SCc2ccccc2[N+](=O)[O-])c2[nH]cnc2n1 | -8.39% (inactive)
14 | O=S(=O)(c1cnccc1N1CCN(CCO)CC1)N1CCCC1 | 8.84% (inactive)
15 | COc1ccc(Oc2ncc3nc(C)c(=O)n(-c4ccc(OC)cc4)c3n2)cc1 | -16.4% (inactive)
16 | Cn1ncc2c(NCCc3ccccc3)nc(Cl)nc21 | -19.5% (inactive)
17 | C/C(=N/Nc1ccc2ccccc2n1)c1ccccc1O | 7.92% (inactive)
18 | Nc1[nH]c(=S)[nH]c(=O)c1N=Nc1c(Br)cc(S(N)(=O)=O)cc1Br | 12% (inactive)
19 | COc1ccc(C[C@@H]2C(=O)N[C@H](C)C(=O)N(C)[C@@H]3Cc4ccc(cc4)Oc4cc(ccc4O)C[C@H](C(=O)N[C@@H](C)C(=O)N[C@H](C)C(=O)N2C)N(C)C3=O)cc1 | -104% (active)
20 | O=C(O)c1ccc(SSc2ccc(C(=O)O)cn2)nc1 | 15.8% (inactive)

Row | SMILES | activity, negative = inhibition
21 | Cc1ccc(S(=O)(=O)Nc2cc(=O)[nH]c3c2CCC3)cc1 | -3.68% (inactive)
22 | BrC(c1cccc2ccccc12)c1cccc2ccccc12 | -2.07% (inactive)
23 | c1ccc(C[C@@H](Nc2cccnc2)c2ccccc2)cc1 | -4.39% (inactive)
24 | N=C(N)S[C@H]1c2ccccc2-c2cc([N+](=O)[O-])ccc21 | -2.76% (inactive)
25 | CC(C)(C)C(=O)[C@H]([C@@H](c1ccccc1)N1CCOCC1)N1CCOCC1 | 2.4% (inactive)
26 | O=C(O)CCc1nc(-c2ccccc2-n2cccc2)no1 | -0.807% (inactive)
27 | O=C(O)/C(=C\c1ccccc1)Cc1ccccc1 | 5.03% (inactive)
28 | O=S(=O)(O)c1cc(O)c2c(N=Cc3ccccc3O)cc(S(=O)(=O)O)cc2c1 | -1.77% (inactive)
29 | Cn1c(=S)c2[nH]c(SCc3cccnc3)nc2n(C)c1=O | 1.06% (inactive)
30 | CC(C)N1CCN(c2ccncc2S(=O)(=O)N2CCCCC2)CC1 | -6.7% (inactive)
31 | Cc1cc2c(cc1C)NC1=C(N2)O[C@H](c2c[nH]c3ccc(COc4ccccc4)cc23)C1=O | -5.89% (inactive)
32 | COc1cc(Cl)c(CC(=O)c2c[nH]c3ccccc23)cc1OC | -15.8% (inactive)
33 | Cc1ccc2c(c1)N[C@H](c1ccc(C(=O)O)cc1)c1cccn1-2 | -5.32% (inactive)
34 | COc1ccc2c(Cl)cc(NC(=S)Nc3ccccc3)nc2c1 | 2.27% (inactive)
35 | c1ccc2c(c1)-c1nc3ccccc3cc1[C@H]2N1CCOCC1 | 7.66% (inactive)
36 | Nc1cccc(OCc2nc(N)nc(N)c2-c2ccc(Cl)cc2)c1 | 6.21% (inactive)
37 | CC1=C/C(=C(/c2ccc(O)c(C)c2)c2ccccc2C(=O)O)C=CC1=O | 4.74% (inactive)
38 | N#C/C(=C\Nc1ccccn1)C(=O)c1ccco1 | 3.37% (inactive)
39 | Cn1c(=O)c2[nH]c(CCCCc3nc4c([nH]3)c(=O)n(C)c(=S)n4C)nc2n(C)c1=S | -5.06% (inactive)
